Mdm2-MdmX inh: inhibitors of human Mdm2/MdmX interaction | O15151+Q00987 | SaOS-2 split-luciferase Mdm2/MdmX complementation, luminescence | inhibition, % at 8 µM | 330,000 tested, 3% active;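 active = inhibition of at least 50% at 8 µM in the primary screen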
Target sequence (O15151 whole entry, looked up): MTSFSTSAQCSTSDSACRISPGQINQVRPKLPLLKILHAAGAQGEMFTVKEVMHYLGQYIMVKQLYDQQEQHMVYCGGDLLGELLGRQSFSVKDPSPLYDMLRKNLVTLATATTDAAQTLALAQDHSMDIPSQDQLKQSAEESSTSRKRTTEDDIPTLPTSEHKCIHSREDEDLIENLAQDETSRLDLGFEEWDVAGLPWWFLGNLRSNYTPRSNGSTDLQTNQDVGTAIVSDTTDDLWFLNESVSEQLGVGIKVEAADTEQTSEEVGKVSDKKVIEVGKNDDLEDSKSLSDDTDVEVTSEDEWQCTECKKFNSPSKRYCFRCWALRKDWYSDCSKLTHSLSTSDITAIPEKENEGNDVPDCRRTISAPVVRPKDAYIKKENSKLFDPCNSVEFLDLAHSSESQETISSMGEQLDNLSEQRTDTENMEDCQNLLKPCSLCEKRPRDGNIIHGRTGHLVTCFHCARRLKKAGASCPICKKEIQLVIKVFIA
Target sequence (Q00987 whole entry, looked up): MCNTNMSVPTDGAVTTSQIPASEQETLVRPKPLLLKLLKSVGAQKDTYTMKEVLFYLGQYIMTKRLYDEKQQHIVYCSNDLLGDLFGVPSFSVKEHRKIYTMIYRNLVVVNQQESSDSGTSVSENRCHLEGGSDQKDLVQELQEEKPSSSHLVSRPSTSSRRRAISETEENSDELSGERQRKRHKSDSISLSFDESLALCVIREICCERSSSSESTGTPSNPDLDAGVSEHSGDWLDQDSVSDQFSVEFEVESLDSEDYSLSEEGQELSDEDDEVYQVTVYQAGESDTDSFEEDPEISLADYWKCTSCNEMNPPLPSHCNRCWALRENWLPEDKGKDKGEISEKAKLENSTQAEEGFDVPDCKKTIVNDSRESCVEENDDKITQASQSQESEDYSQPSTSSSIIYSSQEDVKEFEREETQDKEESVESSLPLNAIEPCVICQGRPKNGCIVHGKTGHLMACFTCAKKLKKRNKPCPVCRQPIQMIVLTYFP
aSyn UTR inh: 5' untranslated region of α-synuclein, MLPCN primary screen; alpha-synuclein 5'UTR reporter, inhibitor activity; inhibition, % (tested at 7.5 µM); 300,000 tested, 0.82% active; in the data active = inhibition above about 60%; inconclusive = no clear call, values can overlap the other calls;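 note: H4 neuroglioblastoma cells stably carrying SNCA 5'UTR luciferase fusion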
Beta cell apopt: blocks beta cell apoptosis; INS-1E cytokine-induced death, ATP luminescence, 48 h; percent of positive-control rescue, neutral wells zero; protection from apoptosis, % (concentration not given with the values); 300,000 tested, 0.8% active;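 active = Every replicate reaches about 75%, or at least half do and their mean reaches it too, limit read from the data; inconclusive = At least half of replicates reach the limit but their mean does not; inactive = Under half of replicates reach the limit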;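 note: higher means more ATP so stronger rescue from cytokine killing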
CSC inhib: blocks cancer stem cells | cancer stem cell-like cells viability, luminescence | inhibition, % at 7.5 µM | 300,000 tested, 1.1% active | AID 2717; in the data active = inhibition above about 75%; inconclusive = no clear call, values can overlap the other calls; tested in HMLE shEcad cells
Bfl-1 A1 inh: inhibitors of the anti-apoptotic protein A1, read as caspase activation. AID 2462. MEF A1-2A-BIM cells, Caspase-Glo 3/7 luminescence, 3 h; percent of clofoctol response, vehicle zero. 330,000 tested, 0.066% active. caspase activation, % (concentration not given with the values);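 active = over half of replicate activation scores above 10%, or exactly half above 10 with the replicate mean above 10; inconclusive = replicate mean below 10 yet half the replicates above 10; inactive = over half of replicates below 10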
Numbers stand for hits; – = inactive; ? = inconclusive; · = no result given. Only some compounds are listed: those with a hit (about 4.1% of all), similar ones and a draw of the others.

SMILES | Mdm2-MdmX inh | aSyn UTR inh | Beta cell apopt | CSC inhib | Bfl-1 A1 inh
CSCCC(NC(=O)COc1ccccc1)C(=O)NCCOc1ccccc1 (stereo not drawn) | – | · | – | – | –
CC(=O)O[C@H]1C(=O)[C@@]2(C)C([C@H](OC(=O)c3ccccc3)[C@]3(O)C[C@H](OC(=O)[C@H](O)[C@@H](NC(=O)c4ccccc4)c4ccccc4)C(C)=C1C3(C)C)[C@]1(OC(C)=O)CO[C@@H]1C[C@H]2O (stereo partly drawn) | – | 102 | – | – | –
CCc1nnc(NC(=O)CSc2nnc3nc(C)cc(C)n23)s1 | – | – | – | · | –
Cc1ccc(C(=O)NCC(=O)NNC(=O)CN(C)S(=O)(=O)c2ccc(Cl)cc2)s1 | – | – | – | – | –
CC(=O)c1ccc(NC(=O)C2=CC(c3cccs3)=NS(=O)(=O)N2C)cc1 | – | – | – | – | –
CC(=O)c1ccc(N2CCN(c3ccc(S(=O)(=O)NCCCN(C)C)cc3[N+](=O)[O-])CC2)cc1 | – | – | – | 81.5 | –
O=C(C1=C[C@H](c2ccc(Br)cc2)C[C@H](OCCCCO)O1)N1CCN(Cc2ccc3c(c2)OCO3)CC1 | – | – | – | – | –
CC1(C)C(C=C(Cl)Cl)C1C(=O)Nc1ccc([N+](=O)[O-])cc1 (stereo not drawn) | · | · | 96 | – | –
CCCOC(=O)c1ccc(Oc2c(-c3ccc(O)cc3O)n[nH]c2C)cc1 | – | – | – | 117 | –
Cc1cccc(COc2ccc(/C=C3/C(=O)N(C)C(=S)N3C)cc2)c1 | – | – | – | – | –
CC(Sc1nnc(Cc2cccs2)n1C)C(=O)Nc1ccc(C(N)=O)cc1 (stereo not drawn) | – | · | · | · | ·
CSC1=C(C#N)C(c2ccc(Cl)cc2)C2=C(CC(C)(C)CC2=O)N1 (stereo not drawn) | – | 71 | – | – | –
Cc1ccc(C(=O)NCCc2cccs2)cc1 | – | 73 | – | – | –
O=C(Nc1ccc(C(F)(F)F)cc1)C1CCN(S(=O)(=O)c2ccc(N3CCCC3=O)cc2)CC1 | – | – | 101 | – | –
CC(C)(C)c1ccc(-c2cc(N)n[nH]2)cc1 | – | 90.9 | – | – | –
Oc1ccccc1N1CCN(c2ccc3ccccc3n2)CC1 | – | – | – | – | –
CCCCCCSc1cc(-c2nc3ccc(C)cn3c2NCCCC)ccc1OC | – | · | 83.7 | 97.3 | –
COc1ccc(C)cc1Nc1n[n+](C)c(-c2ccc(O)cc2O)s1 | – | – | – | – | –
COC(=O)c1ccccc1NCc1cc(=O)oc2cc(O)c(O)cc12 | – | – | – | 92.3 | –
Cn1c(-c2ccsc2)c(-c2cccs2)c2cc(Br)ccc21 | – | · | – | 80 | –
FC(F)(F)c1ccc(C2[C@H]3CN(Cc4ccc(-c5ccccc5)cc4)[C@H](c4ccccc4)C34CC2(c2ccccc2)C4)cc1 (stereo partly drawn) | – | – | – | – | –
Cc1cc(-c2ccc(C)c(S(=O)(=O)NCC3CCN(Cc4ccccc4F)CC3)c2)on1 | – | – | – | · | –
OCCCCNCc1ccc(OCc2ccc(Cl)cc2Cl)cc1 | – | – | – | 91 | –
O=C(Nc1ccccc1)C1=C[C@H](C2CCCCC2)C[C@H](OCc2ccc(CO)cc2)O1 | – | – | – | – | –
CC1(C)Cc2c(C#N)c(NC3CCCCC3)nc(-c3ccco3)c2CO1 | – | – | – | 77.4 | –
SMILES | Mdm2-MdmX inh | aSyn UTR inh | Beta cell apopt | CSC inhib | Bfl-1 A1 inh
CC1=NN(c2ccccc2)C(=O)/C1=C/c1c(O)n(-c2ccc(F)cc2)[nH]c1=O | – | – | – | 87 | –
CC(=O)Nc1ccc(-c2csc(NC(=O)CCCc3cccs3)n2)cc1 | – | – | – | 75 | –
Cc1ccc(O)c(CNc2nc3ccccc3n2C(C)C)c1 | – | – | – | – | –
COCc1cc(CNC(=O)C2CCC(=O)N(Cc3cccc(OC)c3)C2)[nH]n1 (stereo not drawn) | – | – | · | · | ·
O=C(Nc1ccc(Cl)cc1)c1cccs1 | – | – | – | – | –
O=C1N/C(=C/c2ccc(N3CCOCC3)o2)C(=O)N1c1ccccc1 | · | · | – | 80 | –
COc1ccc(-c2cc3c(=O)n(CC(=O)NCc4ccccc4OC)ncn3n2)cc1 | – | – | – | – | –
Cc1occc1C(=O)Nc1ccc(OCc2ccccc2)cc1 | – | – | – | 90 | –
CCOc1ccc(CCNC(=O)c2cn(C)c3ccc(S(=O)(=O)N4CCOCC4)cc3c2=O)cc1OCC | – | – | – | – | –
COc1ccc(C)cc1NC(=O)CNC(c1ccccc1)c1ccc(C)cc1 (stereo not drawn) | – | 103 | – | – | –
S=C(NCCSCc1ccc(Cl)cc1Cl)Nc1ccccc1 | – | – | – | – | –
CN(CC(=O)Nc1ccccc1Br)C(=O)Cn1[nH]c(=O)c2ccccc2c1=O | – | · | – | – | –
COc1ccc2c(=O)cc(CO)oc2c1 | – | · | – | – | –
Cc1ccccc1NC(=O)c1nc(S(C)(=O)=O)ncc1Cl | – | – | – | – | –
Cc1cc(C)n2nc(SCc3nnc(SCc4ccccc4C)s3)nc2n1 | – | – | 103 | – | –
CC1CC(C)CN(S(=O)(=O)c2ccc(C(=O)NCCCn3ccnc3)cc2)C1 (stereo not drawn) | – | 98.1 | 113.8 | 100.5 | –
O=C(N/N=C/c1ccccc1)c1c(O)c2ccccc2[nH]c1=O | – | – | 124 | – | –
O=C(Nc1ccc(NC(=O)c2cc3ccccc3o2)cc1)c1ccc2c(c1)OCCO2 | – | 71.5 | – | – | –
O=[N+]([O-])c1ccccc1S(=O)(=O)N/C(=N/S(=O)(=O)c1ccccc1)c1ccccc1 | – | · | – | – | –
CCCC(=O)Nc1nnc(SCC(=O)NC2CC2)s1 | – | – | – | – | –
NS(=O)(=O)c1ccc(CCNc2ccnc3cc(Cl)ccc23)cc1 | – | – | · | – | –
O=C(NCCCN1CCOCC1)C(=O)N/N=C/c1c2ccccc2cc2ccccc12 | – | 66.7 | – | – | –
COc1ccc(OC)c(NC(=O)CSc2ncnc3c2cnn3-c2ccccc2Cl)c1 | – | – | 129.3 | · | –
CC1=NN(c2ccccc2)C(=O)/C1=C/C=C/C=C/N(C)C | – | – | – | – | –
CCOc1ccc(N(CC(=O)NCc2ccc(F)cc2)C(=O)c2snc(C(N)=O)c2N)cc1 | – | – | – | – | –
SMILES | Mdm2-MdmX inh | aSyn UTR inh | Beta cell apopt | CSC inhib | Bfl-1 A1 inh
O=C(O)C[C@H](O)C[C@H](O)/C=C/c1c(C2CC2)nc2ccccc2c1-c1ccc(F)cc1 | · | 104 | · | · | ·
N#CC1=C(N)Oc2cc(N)ccc2C1c1cccnc1 (stereo not drawn) | – | – | – | – | –
O=[N+]([O-])c1cccc(-c2csc(N/N=C/c3cccc(O)c3)n2)c1 | – | – | – | 87.0 | –
CN(C)Cc1ccccc1Sc1ccc2c(c1)CCCC2 | – | 104 | · | – | –
CCNC(=S)N1N=C2c3ccccc3CCC2C1c1ccc(F)cc1 (stereo not drawn) | – | – | – | 81.5 | –
CC1=C(C)C(=O)N(c2ccc(C(=O)O)cc2)C1=O | – | – | – | · | –
Cc1nc(NC(=O)C23CC4CC(CC(C4)C2)C3)sc1Cc1ccc2c(c1)OCO2 | – | – | 102 | – | –
Cc1cc2ncc(-c3ncc(C(F)(F)F)cc3Cl)cn2n1 | – | 65.4 | – | – | –

High-throughput results (PubChem BioAssay)
